Holding throughout (experiment): Confirmatory Screen for Target Class Profiling of Small Molecule Inhibitors of Methyltransferases (AID 1745852); as to activity change, negative = inhibition: % is scaled to controls: 0 for no effect and ±100 for the full control effect
Experiment [1] deals with Catechol O-methyltransferase (Homo sapiens) (UniProt P21964). The conditions noted are these: MTase-Glo luminescence, SAH detection, recombinant enzyme; measured here: COMT max response; stronger effect = lower value.
Experiment [2] has as its target Guanidinoacetate N-methyltransferase (Homo sapiens) (UniProt Q14353). The conditions noted are these: MTase-Glo luminescence, SAH detection, recombinant enzyme; activity change, negative = inhibition: at 57.3 µM (top of the series) unless noted; series mostly up to 57.3 µM.
The target of experiment [3] is Nicotinamide N-methyltransferase (Homo sapiens) (UniProt P40261). Conditions: MTase-Glo luminescence, SAH detection, recombinant enzyme; measured here: NNMT max response; stronger effect = lower value.
Experiment [4] addresses Phenylethanolamine N-methyltransferase (Homo sapiens) (UniProt P11086). The conditions noted are these: MTase-Glo luminescence, SAH detection, recombinant enzyme; measured here: PNMT max response; stronger effect = lower value.

Activity calls are given as the source filed them. Calls follow the shape of the full dose curve.
Potency is read from the fitted curve at half-maximal effect.

Sequence of Catechol O-methyltransferase (Homo sapiens) (P21964 whole entry, looked up): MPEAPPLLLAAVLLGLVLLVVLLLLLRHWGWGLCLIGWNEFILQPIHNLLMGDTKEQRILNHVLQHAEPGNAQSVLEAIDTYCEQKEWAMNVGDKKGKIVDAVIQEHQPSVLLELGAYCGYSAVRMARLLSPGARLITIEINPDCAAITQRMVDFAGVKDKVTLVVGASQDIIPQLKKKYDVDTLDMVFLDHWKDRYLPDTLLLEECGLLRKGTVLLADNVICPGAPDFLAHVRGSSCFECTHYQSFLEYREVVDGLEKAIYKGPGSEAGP
Sequence of Phenylethanolamine N-methyltransferase (Homo sapiens) (P11086 whole entry, looked up): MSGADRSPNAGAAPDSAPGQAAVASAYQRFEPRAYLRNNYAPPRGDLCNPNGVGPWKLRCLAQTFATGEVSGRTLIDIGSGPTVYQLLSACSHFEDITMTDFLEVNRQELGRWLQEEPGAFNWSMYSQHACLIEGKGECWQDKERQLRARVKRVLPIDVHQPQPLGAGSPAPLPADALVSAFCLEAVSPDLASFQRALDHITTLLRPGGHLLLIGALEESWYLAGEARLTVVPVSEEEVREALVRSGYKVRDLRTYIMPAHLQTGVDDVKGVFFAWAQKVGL
Sequence of Nicotinamide N-methyltransferase (Homo sapiens) (P40261 whole entry, looked up): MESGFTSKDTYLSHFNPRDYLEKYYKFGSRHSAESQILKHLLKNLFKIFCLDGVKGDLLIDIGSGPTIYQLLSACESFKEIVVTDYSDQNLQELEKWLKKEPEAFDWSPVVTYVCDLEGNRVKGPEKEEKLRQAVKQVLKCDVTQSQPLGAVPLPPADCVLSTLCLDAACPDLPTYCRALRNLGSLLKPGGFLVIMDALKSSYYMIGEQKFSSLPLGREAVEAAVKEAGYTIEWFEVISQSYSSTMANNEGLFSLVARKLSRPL

As to `CN1CCC(N2CC[C@H](c3nc4ccc(C(F)(F)F)cc4[nH]3)C2)CC1`, the activity in experiment [1] amounted to 7.98%; in experiment [3] it was 10.1%; in experiment [4] it was 7.95%. In experiment [2], the activity change, negative = inhibition was 9.6% [at 85.7 µM].

`CCCC1c2cccn2CCN1C(=O)Nc1ccc(Br)c(C)c1` (stereo not given): the activity in experiment [1] is -4.66%; in experiment [3] it was -7.57%; in experiment [4], -6.57%. Moreover, the activity change, negative = inhibition in experiment [2] was -2.02%.

Regarding `CC1CC(C)CN(S(=O)(=O)c2ccc3c(c2)oc(=O)n3CC(=O)Nc2ccc(F)cc2)C1` (stereo not given), the values for the activity in experiment [1], in experiment [3] and in experiment [4] were 4.26%, -4.58% and -42.5%, respectively. For the same compound, in experiment [2], the activity change, negative = inhibition was found to be 0%.

For the compound `Cc1noc(C)c1-c1cnc(Nc2ccncc2)c2c1CCO2`, the activity in experiment [1] was 0.912%; in experiment [3] it was -6.04%; in experiment [4], 2.25%. For the same compound, in experiment [2], the activity change, negative = inhibition was 1.39% [at 85.7 µM].

With `CCc1ccc(N2C(=O)c3cc4sccc4n3CC2(C)C(=O)NC2CCCCCC2)cc1` (stereo not given), the activity in experiment [1] is -4.01%; in experiment [3] it was -5.2%; in experiment [4], -7.25%. Moreover, the activity change, negative = inhibition in experiment [2] stood at 0.902%.

For the compound `CC1CCCC(NC(=O)C2(C)Cn3c(cc4occc43)C(=O)N2Cc2ccco2)C1C` (stereo not given), the activity in experiment [1] is -10.3%; in experiment [3], -20.3%; in experiment [4], -11.1%. For the same compound, the activity change, negative = inhibition in experiment [2] is -6.55%.

As to `COc1cccc([S+](=O)([O-])N2CCC3(C2)N=C(c2cccnc2)C(=O)N3)c1` (stereo not given), the activity is -6.05% in experiment [1], -8.17% in experiment [3] and -16.9% in experiment [4]. Besides, the activity change, negative = inhibition in experiment [2] was -6.21%.

Take `O=C(CCc1nnc2n(CCc3ccccc3)c(=O)c3ccccc3n12)NCCCN1CCCCC1`: the results for the activity in experiment [1], in experiment [3] and in experiment [4] were -0.192%, 0.418% and 0.873%, respectively. Moreover, the activity change, negative = inhibition in experiment [2] came out at 0%.

For `Cc1ccc2c(c1)c(-n1cccc1)c1n2CC(C)(C(=O)NCCC(C)C)N(Cc2cccnc2)C1=O` (stereo not given), the values for the activity in experiment [1], in experiment [3] and in experiment [4] were 4.4%, -51.8% and 0%, respectively. In experiment [2], the activity change, negative = inhibition was 0%.

On to `CCCC1c2cccn2CCN1C(=O)Nc1ccc(C)cc1Cl` (stereo not given), for which the activity in experiment [1] was 0.596%; in experiment [3] it was -6.98%; in experiment [4] it was -0.613%. The Potency result in experiment [2] is “inactive”.

As to `COc1ccc(-c2n[nH]n3c2nc(=O)c2ccc(C(=O)NC(C)c4ccc(F)cc4)cc23)cc1` (stereo not given), the activity is -18.7% in experiment [1], -25% in experiment [3] and -17.7% in experiment [4]. The activity change, negative = inhibition in experiment [2] was -8.96%.

Take `COc1ccc(N2CCN(C(=O)c3cc(NC(C)=O)cc4nc(C)ccc34)CC2)cc1`: the figures for the activity in experiment [1], in experiment [3] and in experiment [4] were 1.89%, 4.7% and 7.32%, respectively. Also, the activity change, negative = inhibition in experiment [2] came to 4.56%.

For `CC(C)CCN1CC2(CCCN(C(=O)c3ccn(C)c(=O)c3)C2)CCC1=O` (stereo not given), the activity came to 5.04% in experiment [1], 3.97% in experiment [3] and 1.77% in experiment [4]. The activity change, negative = inhibition in experiment [2] stood at 8.37%.

For the compound `OCC1(Cc2ccccc2)CCCN(Cc2cn[nH]c2-c2ccc(F)cc2)C1` (stereo not given), the results for the activity in experiment [1], in experiment [3] and in experiment [4] were 5.88%, 0.855% and 5.69%, respectively. Moreover, the activity change, negative = inhibition in experiment [2] was 4.38%.

Turning to `O=C(O)c1ccc2c(c1)C1C=CCC1C(c1cccc(F)c1)N2` (stereo not given), the activity was -2.11% in experiment [1], 0.825% in experiment [3] and -2.83% in experiment [4]. The activity change, negative = inhibition in experiment [2] came to 2.71%.

Turning to `O=C(CC1CCCC1)N1CCC(Nc2cccnc2)C1` (stereo not given), the activity was -11% in experiment [1], -14.6% in experiment [3] and -7.86% in experiment [4]. Besides, the activity change, negative = inhibition in experiment [2] was -10.5%.

Take `CN(C)c1nc2c(c(N3C[C@@H](CN4CCCC4)[C@@H](CO)C3)n1)CCCC2`: the activity in experiment [1] was determined as 4.35%; in experiment [3] it was 3.39%; in experiment [4] it was 3.79%. Besides, the activity change, negative = inhibition in experiment [2] amounted to 2.26%.

Consider `Cc1ccc(Cn2c(=O)c3ccccc3n3c(CCC(=O)NCCCN4CCC(C)CC4)nnc23)cc1`, for which the activity in experiment [1] is 0%; in experiment [3], -6.98%; in experiment [4] it was 0%. For the same compound, in experiment [2], the activity change, negative = inhibition turned out to be 0%.

With `COc1ccc(CNc2cc3c(cn2)CN(Cc2ccccc2)CCN3)cc1OC`, the results for the activity in experiment [1], in experiment [3] and in experiment [4] were 2.46%, -32.8% and 1.92%, respectively. Also, the activity change, negative = inhibition in experiment [2] stood at 0.935% [at 85.7 µM].

For the compound `COc1ccc2nc([C@H]3CCN(C4CCCCC4)C3)[nH]c2c1`, the activity is -5.45% in experiment [1], -3.99% in experiment [3] and -4.21% in experiment [4]. The activity change, negative = inhibition in experiment [2] was 4.16% [at 85.7 µM].

For `COc1ccc(OC)c2c1cc1n2CC(C)(C(=O)NC2CCCCC2C)N(Cc2ccco2)C1=O` (stereo not given), the figures for the activity in experiment [1], in experiment [3] and in experiment [4] were -9.78%, -25.6% and -10.3%, respectively. Also, the activity change, negative = inhibition in experiment [2] is -6.29%.

Regarding `COc1ccc(OC)c2c1cc1n2CC(C)(C(=O)NC2CCCCC2)N(Cc2ccccn2)C1=O` (stereo not given), the activity in experiment [1] was -7.35%; in experiment [3] it was -22.4%; in experiment [4], -6.38%. In experiment [2], the activity change, negative = inhibition is -3.03%.

Turning to `N#Cc1ccccc1-c1cc2c(ccn2Cc2ccncc2)c(N2CCOCC2)n1`, the activity is -6.69% in experiment [1], -6.24% in experiment [3] and -4.65% in experiment [4]. The activity change, negative = inhibition in experiment [2] is -0.304% [at 85.7 µM].

For `CCOC(=O)c1ccc(NC(=O)Cn2c(=O)oc3cc(S(=O)(=O)N4CCCC4)ccc32)cc1`, the activity in experiment [1] is -7.51%; in experiment [3] it was -9.52%; in experiment [4], -37.8%. Moreover, the activity change, negative = inhibition in experiment [2] was -4.51%.

Regarding `CCc1ccc(NS(=O)(=O)c2ccc3c(c2)n(C)c(=O)n3C)cc1`, the activity in experiment [1] is 4.08%; in experiment [3], -40.6%; in experiment [4], -1.22%. Further, the activity change, negative = inhibition in experiment [2] stood at 0%.

Consider `Cc1c(C(=O)O)ccc2c1N[C@@H](c1cccc(C(F)(F)F)c1)[C@H]1CC=C[C@@H]21`, for which the activity in experiment [1] is -4.24%; in experiment [3], -5.85%; in experiment [4], -7.15%. Further, the activity change, negative = inhibition in experiment [2] is -0.164%.

For the compound `Cc1noc(C)c1-c1cc2c(cc(C)n2CCN(C)C)c(Nc2ccncn2)n1`, the activity was -14.2% in experiment [1], -15.3% in experiment [3] and -28.6% in experiment [4]. Further, the activity change, negative = inhibition in experiment [2] is -6.67% [at 85.7 µM].

On to `O=C(CCC[C@@H]1[C@H]2CCCN3CCC[C@@H](CN1Cc1ccccc1)[C@@H]23)Nc1cccnc1`, for which the figures for the activity in experiment [1], in experiment [3] and in experiment [4] were -3.16%, -11.8% and -2.62%, respectively. The activity change, negative = inhibition in experiment [2] was -5.99%.

Take `COc1ccc(-c2nc3ccncc3[nH]2)cc1`: the activity in experiment [1] was -92.6%; in experiment [3], -106%; in experiment [4] it was -86.1%. Further, the Potency in experiment [2] was 12.4 µM (active).

On to `CCN(CC)CCCNC(=O)CCCc1nnc2n3nc(-c4ccccc4)nc3c3ccccc3n12`, for which the values for the activity in experiment [1], in experiment [3] and in experiment [4] were -3.39%, -0.543% and -1.05%, respectively. Further, the activity change, negative = inhibition in experiment [2] worked out at 0%.

The record behind these values is PubChem BioAssay (NCATS).
